Measured values as given in the supplement of paper PMC7595190.
Values without a mark were called inactive.

System: MV4-11
Experiment: CellTox Green cytotoxicity fluorescence relative to DMSO vehicle (fold of vehicle RFU); higher = more cell death (loss of membrane integrity), active = 2 or more
Experimental: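 Paediatric AML cell lines (MV4-11, CMK, Kasumi-1; 4x10^4 cells/well, 96-well) treated with single compounds from the Selleckchem apoptosis library at 0.01, 0.1 and 1 µM. Cytotoxicity was read with CellTox Green (RFU, Ex 485/Em 520) at 24, 48 and 72 h and normalised to the 0.1% DMSO vehicle. Normalised RFU >= 2 was taken as a successful, cell-killing treatment.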

SMILES | CellTox Green cytotoxicity fluorescence (0.01 µM, 24 h) | CellTox Green cytotoxicity fluorescence (0.01 µM, 48 h) | CellTox Green cytotoxicity fluorescence (0.01 µM, 72 h) | CellTox Green cytotoxicity fluorescence (0.1 µM, 24 h) | CellTox Green cytotoxicity fluorescence (0.1 µM, 48 h) | CellTox Green cytotoxicity fluorescence (0.1 µM, 72 h) | CellTox Green cytotoxicity fluorescence (1 µM, 24 h) | CellTox Green cytotoxicity fluorescence (1 µM, 48 h) | CellTox Green cytotoxicity fluorescence (1 µM, 72 h)
CCCCNc1ncc2c(-c3ccc(CN4CCN(C)CC4)cc3)cn([C@H]3CC[C@H](O)CC3)c2n1 | 1.03 | 1.16 | 1.28 | 1.04 | 1.47 | 2.1 (active) | 1.08 | 1.7 | 2.22 (active)
O=C(NS(=O)(=O)c1ccc(Br)s1)c1ccc(Cl)cc1Cl [Tasisulam] | 0.957 | 0.955 | 0.954 | 0.99 | 0.984 | 0.992 | 1 | 0.989 | 1
CCCC[C@@H](C=O)NC(=O)[C@H](CC(C)C)NC(=O)OCc1ccccc1 [Calpeptin] | 0.979 | 0.988 | 0.986 | 1.01 | 1.02 | 1.01 | 1.01 | 1.01 | 0.999
Nc1nc(F)nc2c1ncn2[C@@H]1O[C@H](CO)[C@@H](O)[C@@H]1O [Fludarabine] | 0.938 | 0.968 | 0.976 | 0.992 | 0.985 | 0.98 | 0.994 | 0.984 | 1.01
C=CC(=O)N1CC(=Cc2ccc([N+](=O)[O-])cc2)C(=O)C(=Cc2ccc([N+](=O)[O-])cc2)C1 | 0.967 | 0.965 | 0.983 | 1.11 | 1.66 | 1.78 | 1.68 | 2.12 (active) | 1.92
